Screens (PubChem)
In the library only some 4.4% were active in any assay of this set; here they are far more common.
tim23-1 inh – tim23-1 yeast growth inhibition; S. cerevisiae tim23-1 growth, BacTiter-Glo luminescence, 24 h; inhibition, % at 20 µM; hit rate 1.3% among 330,000; AID 463212;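 active = growth inhibition of the mutant yeast at or above 50%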;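 also: temperature-sensitive mutant grown at 25 °C; plate controls were DMSO-treated mutant yeast for no effect and medium wells lacking yeast for full effect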
SUMO Mot1 rescue – blocks SUMOylation pathway, rescuing yeast Mot1-301 growth. hit rate 1% among 320,000. AID 2716. growth rescue, % at 18.8 µM. S. cerevisiae Mot1-301 growth rescue, ATP luminescence, 38.5C; percent above DMSO median, 100 means doubled;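 active = every valid replicate shows activation above 250% relative to neutral control wells; inactive = the rest, any valid replicate at or below 250%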;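 also: OY570 slx delta 5 strain wells were the positive control but not used for scaling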
TIM10 inh – TIM10 yeast growth inhibition; S. cerevisiae TIM10 strain growth, BacTiter-Glo luminescence, 24 h; hit rate 1.4% among 330,000; inhibition, % at 10 µM;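 active = inhibition of 40% or more at the single tested concentration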;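 also: wild-type TIM10 isogenic control strain grown at permissive 25 °C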
tim10-1 inh – tim10-1 yeast growth inhibition; inhibition, % at 20 µM; S. cerevisiae tim10-1 ts strain growth, BacTiter-Glo, 24 h; hit rate 2.2% among 330,000;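 active = inhibition of at least 40%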;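 also: mutant grown at 25 °C; 0% = DMSO wells with yeast and 100% = wells holding no yeast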
PfHsp90 yeast 2 – reduces growth (ATP signal) of yeast expressing P. falciparum Hsp90. AID 504621. S. cerevisiae expressing PfHsp90, BacTiter-Glo ATP, 48 h; yeast lacking PDR1 and PDR3 efflux regulators. hit rate 0.32% among 310,000. inhibition, % at 9.4 µM;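 active = every replicate shows inhibition above about 80%, whatever the replicate mean, limit read from the data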;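 also: 0% = DMSO neutral controls and 100% = 20 µM radicicol positive controls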
* hit, by the source's call; i = inactive; . = not tested or not shown; + = active, no number.

SMILES | tim23-1 inh | SUMO Mot1 rescue | TIM10 inh | tim10-1 inh | PfHsp90 yeast 2
CCN(C[C@H]1N[C@@](CC)(C(=O)OC)[C@H]2C(=O)N(C)C(=O)[C@@H]12)C(=O)C1CCCCC1 | -2.6 | . | 2.3 | 5.4 | -7.9
N#C/C(=C/c1cc[nH]c1)C(N)=S | 5.5 | 294.9* | -13.0 | -4.2 | .
CCOc1ccc(S(=O)(=O)NCc2ccccn2)c(C)c1C | 16.4 | 12.1 | -2.0 | 12.2 | 93.2*
O=C(NN1C(=O)/C(=C/c2ccc(O)c([N+](=O)[O-])c2)SC1=S)c1ccccc1Cl | 1.0 | 20.1 | -74.2 | -14.3 | 103.8*
Cn1c(N)c(C(=O)COC(=O)c2ccc(OC(F)F)cc2)c(=O)n(C)c1=O | 6.3 | 15.0 | 2.3 | 16.9 | .
O=C1CC(/C=C/c2ccc(Cl)cc2)=Nc2ccccc2N1 | 41.1 | 568.1* | 10.1 | 25.9 | -23.5
O=C(NCCS(=O)(=O)N1CCN(Cc2ccccc2)CC1)c1ccc(F)cc1 | 16.4 | -7.4 | -10.2 | -1.3 | 22.0
COc1ccc(/C=C/C(=O)c2cc(Cl)cc(Cl)c2O)c(OC)c1 | -1.4 | 3.6 | 7.8 | 0.3 | -12.4
COc1ccc(CCN(C)C2CCCN(S(=O)(=O)c3ccccc3F)C2)cc1OC (centres undefined) | 5.2 | i | 3.6 | -1.6 | 29.2
Cn1nc(C(C)(C)C)c([N+](=O)[O-])c1C(=O)N1CCCCCC1 | 15.1 | 444.1* | 5.5 | 4.7 | 13.4
On1ccccc1=S | . | 53.3 | . | . | 107.4*
CC1(C)CC(=O)/C(=N/Nc2ccc(Cl)cc2)CO1 | 4.3 | 274.9* | 23.8 | -38.5 | 46.8
O=C(/C=C/c1ccccc1)NC(=S)NNC(=O)c1cnccn1 | 33.3 | -0.8 | -3.6 | 8.5 | 108.6*
Cc1ccc2c(c1)N(S(=O)(=O)c1ccc(CN3C(=O)c4cccnc4C3=O)s1)CCO2 | 33.1 | -22.8 | 6.7 | 27.9 | -8.1
Cc1cccc(N2CCN(C(=O)c3c(-c4ccccc4Cl)noc3C)CC2)c1C | 20.7 | -23.9 | -6.0 | 11.0 | -117.5
CCCC(=O)Nc1ccc(-c2nc3ncccc3o2)cc1 | 43.2 | -7.0 | 14.7 | -3.0 | -3.5
Cc1ccc(N2C(=O)N(CC(=O)Nc3ccccc3C(F)(F)F)C(=O)C2C)cc1 (centres undefined) | 2.0 | -5.4 | 5.8 | -5.0 | -12.4
Cc1ccccc1-n1c(SCC(=O)N2CCN(c3ccccn3)CC2)nnc1N1CCOCC1 | 6.4 | 16.1 | 9.8 | 3.8 | -9.6
CCOC(=O)C1CCN(c2cc3c(cc2NC(=O)c2ccccc2F)n(C)c(=O)n3C)CC1 | 14.8 | -16.1 | -12.1 | 9.0 | -30.9
CC(C)=CCc1c(O)ccc(C2COc3c(CC=C(C)C)c(O)cc(O)c3C2=O)c1O (centres undefined) | 34.7 | 3.5 | 6.4 | 17.6 | 105.7*
CCCS(=O)(=O)C(=C1NCCO1)S(=O)(=O)CCC | 6.5 | 350.9* | -8.4 | 8.2 | -11.3
N#C/C(=C\c1ccc(O)c(O)c1)C(=O)NCCc1ccccc1 | 11.7 | 273.9* | -5.6 | 8.5 | -13.5
CCOc1ccccc1NC(=O)COC(=O)CC(C)(C)CC1=NS(=O)(=O)c2ccccc2N1 | -0.5 | 3.3 | 1.9 | 1.3 | -10.4
CC(=O)Nc1ccc(Nc2cc(C)nc3c(-c4ccccc4)c(C)nn23)cc1 | 36.0 | -5.6 | 26.4 | 22.4 | 3.3
CCNc1nc(NCC)nc(N(n2cnnc2)S(=O)(=O)c2ccc(C)cc2)n1 | 26.7 | 310.3* | -5.9 | -14.3 | 6.4
SMILES | tim23-1 inh | SUMO Mot1 rescue | TIM10 inh | tim10-1 inh | PfHsp90 yeast 2
NC(=S)N/N=C/c1ccc(-c2ccc(SC(F)F)cc2)o1 | 43.7 | -9.6 | 38.7 | 39.9 | -1.2
O=C(NC1CCN(Cc2ccccc2)CC1)C1COc2ccccc2O1 (centres undefined) | 14.1 | 273.3* | -5.3 | -18.8 | -1.7
COc1ccc(C(=O)NNC(=S)NC(=O)c2ccco2)cc1 | -20.6 | 2.1 | 18.2 | 4.6 | .
COc1ccc2c(c1)OC[C@H]1[C@H]2N2C(=O)c3cc(Cl)ccc3NC(=O)[C@@]2(C)[C@H]1c1ccccc1 | 37.8 | 157.4 | 21.4 | 33.1 | +
Cc1cc(NC(=O)c2cc(-c3ccc(OC(C)C)cc3)nc3ccccc23)no1 | 7.1 | 311.9* | -3.1 | 13.6 | -9.5
CCC(NC(=O)C1CCCC1)c1ccccc1 (centres undefined) | 6.1 | -5.9 | 1.5 | -7.2 | -5.7
COCCCn1c2nc3ccccc3nc2c2c(=O)n(Cc3ccccc3Cl)cnc21 | -9.9 | 1.1 | 0.1 | 19.7 | .
Cc1cc(O)cc(O)c1C(=O)Cc1cscn1 | -1.5 | 352.6* | 1.3 | -1.5 | -4.7
O=C(NCCc1ccccc1)c1cccc([N+](=O)[O-])c1 | -10.6 | 514.0* | -23.6 | 7.8 | -5.4
N#C[C@H]1C(O)C(O)c2ccccc2N1C(=O)c1ccccc1 (some centres undefined) | -1.3 | 716.3* | -10.5 | -3.7 | 6.8
COC(=O)CCC(=O)Nc1nc(-c2ccccc2)cs1 | 6.6 | 333.9* | -5.8 | -1.4 | 1.2
COc1cc(OC)cc(C(=O)Nc2cccc3cccnc23)c1 | 21.1 | -4.9 | 16.2 | -4.6 | -0.4
O=C(CN1CCC(O)(c2cccc(F)c2)CC1)NCCc1c[nH]c2ccccc12 | 8.0 | -19.7 | -19.1 | -9.6 | 27.5
Cc1nc2ccc(S(=O)(=O)Nc3cccc(-c4nc5cccnc5s4)c3C)cc2s1 | 38.8 | 7.2 | 5.3 | 34.7 | -27.0
CC1CN(CCOc2ccc(Cl)cc2Cl)CC(C)O1 (centres undefined) | 3.6 | 271.6* | -0.4 | -12.8 | 14.9
CCN(CC)c1ccc(/C=C2/SC(=O)N(C(C)C)C2=O)o1 | . | . | . | . | 85.8*
Cc1ccc(OCc2n[nH]c(=S)n2C2CCCCC2)cc1 | 40.2 | -7.6 | 38.5 | 33.9 | 90.3*
O=C(NCc1ccccn1)C(=O)NCc1ccccn1 | -1.6 | 294.6* | -6.0 | 12.5 | 2.2
O=C(Cc1ccc(Cl)cc1)NNC1CC(=O)N(c2ccc3ccccc3c2)C1=O (centres undefined) | -6.8 | 289.0* | -12.1 | -21.9 | -12.9
CCCCCCCn1c(=N)n(CC(=O)c2ccco2)c2ccccc21 | 4.2 | 514.1* | -0.4 | 15.7 | -3.2
CCOc1ccc(NC(=S)N2CCCC2)cc1 | -3.4 | 4.7 | 1.1 | -3.9 | -0.8
COc1ccccc1C1(CC(=O)N2CCOCC2)CCOC(C(C)C)C1 (centres undefined) | 28.9 | 569.6* | 16.2 | 29.4 | 23.3
c1ccc(COc2ccc(OCCN3CCCCC3)cc2)cc1 | -57.2 | 445.5* | -41.7 | -76.1 | 7.8
CCN1CCCC1CN(Cc1cc2ccc(C)cc2[nH]c1=O)C(=S)Nc1ccc(F)cc1 (centres undefined) | 42.3 | 0.7 | 11.0 | 15.5 | 94.5*
COc1cc(OC)cc(C(=O)N[C@H](C(=O)Nc2cccc(S(=O)(=O)N3CCCC3)c2)C(C)C)c1 | -6.0 | 720.3* | 2.9 | 11.7 | -0.4
O=C(O)c1ccccc1C(=O)NNc1ccc(F)cc1 | -1.3 | 266.5* | -84.1 | -62.9 | -9.0
CCCNc1nc2c(c(=O)[nH]c(=O)n2C)n1CCOc1ccccc1 | -3.1 | 264.7 | -7.6 | -0.4 | 10.5
O=C(Nc1ccsc1C(=O)O)c1ccccc1Cl | 10.3 | -14.1 | -3.9 | 8.1 | 12.4
